Measured values from the supplement of paper PMC3898565.
Values joined by “and” are separate entries in the source; they are usually repeats but may differ in a detail not shown here. Equal entries are not always repeated. Structures can show the parent of a compound that is named as a salt. ± gives the uncertainty stated by the source.

Tested on: U87
Assay: cell viability relative to vehicle control; higher = less growth inhibition (less active)
Conditions: 10 µM; 72 h
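Further: viable cell number estimated from Alamar Blue fluorescence read at 560/90, part of a single-dose primary screen of an FDA-approved drug library.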

Point of comparison: O=C(O)CCNC(=O)c1ccc(/N=N/c2ccc(O)c(C(=O)O)c2)cc1, cell viability 99.6 ± 1.4%. Against it:
- CN(C)CC/C=C1/c2ccccc2COc2ccc(CC(=O)O)cc21 — lower, 95.88 ± 0.86%
- Nc1ccn([C@H]2CC[C@@H](CO)O2)c(=O)n1 — within error, 100 ± 2.5%
- CCCN[C@H]1CCc2nc(N)sc2C1 — higher, 105 ± 1.9%
- CCCCc1nc(Cl)c(CO)n1Cc1ccc(-c2ccccc2-c2nnn[nH]2)cc1 [LOSARTAN Potassium] — higher, 107 ± 1.9%
- COc1ccc2cc([C@H](C)C(=O)O)ccc2c1 — higher, 106 ± 1.4%
- CC(=O)[C@]1(O)Cc2c(O)c3c(c(O)c2[C@@H](O[C@H]2C[C@H](N)[C@H](O)[C@H](C)O2)C1)C(=O)c1ccccc1C3=O [Idarubicin HCL] — lower, 31.6 ± 2.3%
- Cc1ncc([N+](=O)[O-])n1CCO — higher, 104 ± 1.2%
- CC(C)(C)NC(=O)[C@@H]1CN(Cc2cccnc2)CCN1C[C@@H](O)C[C@@H](Cc1ccccc1)C(=O)N[C@H]1c2ccccc2C[C@H]1O — higher, 105.6 ± 0.74%
- CC(C)C[C@H](NC(=O)[C@@H](O)[C@H](N)Cc1ccccc1)C(=O)O — lower, 97.13 ± 0.56%
- CC(C)(C)NC(=O)[C@@H]1C[C@@H]2CCCC[C@@H]2CN1C[C@@H](O)[C@H](Cc1ccccc1)NC(=O)[C@H](CC(N)=O)NC(=O)c1ccc2ccccc2n1 — within error, 96.4 ± 2.6%
- CC(=O)Oc1ccccc1C(=O)Nc1ncc([N+](=O)[O-])s1 — within error, 103 ± 2.3%
- CSc1nc2cc(Cl)c(Oc3cccc(Cl)c3Cl)cc2[nH]1 — within error, 103 ± 2.5%
- CC(C)[C@H]1CC[C@H](C(=O)N[C@H](Cc2ccccc2)C(=O)O)CC1 — higher, 108 ± 1.6%
- CN[C@H]1CC[C@@H](c2ccc(Cl)c(Cl)c2)c2ccccc21 [Sertraline] — lower, 34.2 ± 3.8%
- O=C(O)CCc1nc(-c2ccccc2)c(-c2ccccc2)o1 — higher, 129 ± 2.2%
- CC(C)C[C@H](NC(=O)[C@@H](COC(C)(C)C)NC(=O)[C@H](Cc1ccc(O)cc1)NC(=O)[C@H](CO)NC(=O)[C@H](Cc1c[nH]c2ccccc12)NC(=O)[C@H](Cc1cnc[nH]1)NC(=O)[C@@H]1CCC(=O)N1)C(=O)N[C@@H](CCCNC(=N)N)C(=O)N1CCC[C@H]1C(=O)NNC(N)=O — within error, 101.1 ± 0.58%
- COc1ccc(C(=O)NCc2ccc(OCCN(C)C)cc2)cc1OC — within error, 95.8 ± 3.2%
- Cn1nnc2c(C(N)=O)ncn2c1=O — higher, 106 ± 1.3%
- N[C@@H](C(=O)N[C@@H]1C(=O)N2C(C(=O)O)=C(CSc3cn[nH]n3)CS[C@H]12)c1ccc(O)cc1 — higher, 105 ± 2.1%
- CC#C[C@]1(O)CC[C@H]2[C@@H]3CCC4=CC(=O)CCC4=C3[C@@H](c3ccc(N(C)C)cc3)C[C@@]21C — higher, 105 ± 1.6%
- CN1C2CCCC1CC(NC(=O)c1nn(C)c3ccccc13)C2 (centres undefined) — higher, 108 ± 0.83%
- CC(C)NCC(O)COc1ccc(CCOCC2CC2)cc1 (centres undefined) [Betaxolol] — within error, 100.4 ± 0.2%
- CC(C)Oc1ccc2c(=O)c(-c3ccccc3)coc2c1 — within error, 101 ± 2.6%
- CO[C@H]1O[C@@H]2O[C@@]3(C)CC[C@H]4[C@H](C)CC[C@@H]([C@H]1C)[C@@]24OO3 — higher, 107 ± 2.1%
- CC(C)(C)C(O)/C=C/c1ccc2c(c1)OCO2 (centres undefined) [Stiripentol] — higher, 105.6 ± 0.6%
- COc1ccc(-c2oc3c(CC=C(C)C)c(O[C@@H]4O[C@H](CO)[C@@H](O)[C@H](O)[C@H]4O)cc(O)c3c(=O)c2O[C@@H]2O[C@@H](C)[C@H](O)[C@@H](O)[C@H]2O)cc1 — higher, 105 ± 1.9%
- CC1(C)S[C@@H]2[C@H](/N=C/N3CCCCCC3)C(=O)N2[C@H]1C(=O)O — higher, 104 ± 2.1%
- CN(C)CCc1c[nH]c2ccc(Cn3cncn3)cc12 — within error, 101 ± 4.5%
- CC12CC3CC(C)(C1)CC(N)(C3)C2 — higher, 123 ± 1.4%
- Nc1c2c(nc3c1CCC3)CCCC2 — within error, 97.1 ± 5.7%
- C[C@@H]1CN(CCCn2c3ccccc3c3ccccc32)C[C@H](C)N1 [Rimcazole] — higher, 109 ± 1.3%
- Cc1onc(-c2ccccc2)c1-c1ccc(S(N)(=O)=O)cc1 — higher, 106.8 ± 0.6%
- O=C1[C@H]2CCCC[C@H]2C(=O)N1CCCCN1CCN(c2nsc3ccccc23)CC1 — within error, 102 ± 2.2%
- COc1cc([C@@H]2c3cc4c(cc3[C@@H](O[C@@H]3O[C@@H]5CO[C@@H](C)O[C@H]5[C@H](O)[C@H]3O)[C@H]3COC(=O)[C@H]23)OCO4)cc(OC)c1O [Etoposide] — lower, 70.5 ± 4.8%
- CC1(C)O[C@@H]2[C@@H](CO[C@@]3(COS(N)(=O)=O)OC(C)(C)O[C@@H]23)O1 — higher, 129 ± 2%
- C=CCc1ccc(O)c(-c2ccc(O)c(CC=C)c2)c1 — within error, 100.7 ± 1%
- CC(=O)CCCCn1cnc2c1c(=O)n(C)c(=O)n2C — higher, 105 ± 1.2%

For CN(CCOc1ccc(CC2SC(=O)NC2=O)cc1)c1ccccn1 (centres undefined), the cell viability was 100% and 110%.
